Assay [1] is described as follows: BSK_3C_VCAM1: BioMAP Diversity Plus: 3C Assay for Vascular cell adhesion molecule 1 (VCAM1) Biomarker Activity (AID 2282999; active means hit-call score of the fitted dose curve at least 0.9, where 1 is the maximum; inactive means score below 0.9). The note with it: BioMAP 3C HUVEC, VCAM1 ELISA, cytokine-stimulated; actives raise or lower the signal. Put shortly:
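Human umbilical vein endothelial cells were dosed with compound for 24 h, after which cell-surface VCAM-1 was quantified by ELISA. Bidirectional curve fitting used DMSO as negative control and activity baseline.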

Assay [2] is described as follows: BSK_4H_Eotaxin3: BioMAP Diversity Plus: 4H Assay for Eotaxin 3 Biomarker Activity (AID 2283000; active means hit-call score of the fitted dose curve at least 0.9, where 1 is the maximum; inactive means score below 0.9;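 on outcome: CCL26 protein level quantified by ELISA in parallel with SRB cytotoxicity check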). The note with it: primary human endothelial cells (HUVEC); actives raise or lower the signal. Put shortly:
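HUVEC, 24 h post-dose, ELISA for Eotaxin-3/CCL26. Gain or loss of signal fitted bidirectionally vs DMSO baseline.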

The target of assay [3] is human Peroxisome Proliferator-activated Receptor delta (PPARd), PPARD (gene 5467) (UniProt Q03181). Kind of assay: ATG_PPARd_TRANS: Attagene TRANS-FACTORIAL HepG2 Assay for human Peroxisome Proliferator-activated Receptor delta (PPARd) (AID 2283002). Put shortly:
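Multiplexed trans-activation format: HepG2 liver cells expressing exogenous NR-Gal4 chimeras and GAL4-UAS reporters were exposed for 24 h. Reporter mRNA was detected by RT-PCR with capillary electrophoresis fluorescence; activity fitted as gain of signal relative to DMSO.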

Read-out in assay [4]: Intercellular Adhesion Molecule 1 (ICAM1), ICAM1 (gene 3383)
Kind of assay: BSK_3C_ICAM1: BioMAP Diversity Plus: 3C Assay for Intercellular Adhesion Molecule 1 (ICAM1) Biomarker Activity (AID 2283003; active means hit-call score of the fitted dose curve at least 0.9, where 1 is the maximum; inactive means score below 0.9). The note with it: primary human endothelial cells (HUVEC); actives raise or lower the signal. Put shortly: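 ICAM-1 levels measured by ELISA after HUVEC cultures in the 3C system had been dosed for 24 h. Gain or loss of signal relative to DMSO was fitted in both directions.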

The target in assay [5] is human Retinoic Acid Receptor beta (RARb), RARB (gene 5915) (UniProt P10826). Nature of the assay: ATG_RARb_TRANS: Attagene TRANS-FACTORIAL HepG2 Assay for human Retinoic Acid Receptor beta (AID 2283004). Put shortly: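 HepG2 cells transiently transfected with multiplexed GAL4-UAS reporter units expressing chimeric NR–Gal4 fusions; 24 h compound exposure. Reporter mRNA quantified by RT-PCR, 6-FAM labelling, HpaI digestion and capillary electrophoresis; gain-of-signal fitted against DMSO baseline.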
human Retinoic Acid Receptor beta (RARb), RARB (gene 5915), sequence (P10826 whole entry, looked up, the tested form may be a part): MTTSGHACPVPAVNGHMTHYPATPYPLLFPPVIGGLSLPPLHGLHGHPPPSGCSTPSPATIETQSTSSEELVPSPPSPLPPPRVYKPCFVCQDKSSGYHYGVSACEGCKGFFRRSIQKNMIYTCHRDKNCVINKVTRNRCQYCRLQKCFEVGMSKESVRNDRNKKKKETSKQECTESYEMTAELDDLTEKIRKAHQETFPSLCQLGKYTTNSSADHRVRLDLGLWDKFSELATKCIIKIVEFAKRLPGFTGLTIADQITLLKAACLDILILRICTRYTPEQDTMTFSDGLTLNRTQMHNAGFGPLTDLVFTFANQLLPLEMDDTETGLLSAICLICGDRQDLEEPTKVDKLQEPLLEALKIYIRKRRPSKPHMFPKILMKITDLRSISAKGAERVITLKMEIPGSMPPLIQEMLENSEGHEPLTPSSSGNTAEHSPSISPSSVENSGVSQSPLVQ

Assay [6] in a line: BSK_3C_Proliferation: Cell Proliferation Assessment in the BioMAP Diversity Plus: 3C Assay (AID 2283006; active means hit-call score of the fitted dose curve at least 0.9, where 1 is the maximum; inactive means score below 0.9;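 on AC50: potency may reflect either rise or fall in cell number versus DMSO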). The note with it: primary human endothelial cells (HUVEC). The essentials:
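Read-out is total protein by SRB absorbance at 560 nm, taken as a proxy for relative cell number. Primary human umbilical vein endothelium cultured below confluence was dosed for 48 h, TCA-fixed and SRB-stained; curves were fitted bidirectionally versus DMSO.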

The target of assay [7] is Peroxisome proliferator-activated receptor gamma (Homo sapiens) (UniProt P37231). Nature of the assay: ATG_PPARg_TRANS: Attagene TRANS-FACTORIAL HepG2 Assay for human Peroxisome Proliferator-activated Receptor-gamma (PPARg) (AID 2283007). The essentials: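 A TRANS-format multiplexed reporter assay measures activity of an exogenous chimeric NR-Gal4 protein in HepG2 cells. After 24 h of chemical exposure, reporter transcripts are amplified, fluorescently labelled and sized by capillary electrophoresis, with gain of signal scored against DMSO.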
Peroxisome proliferator-activated receptor gamma (Homo sapiens), sequence (P37231 whole entry, looked up, the tested form may be a part): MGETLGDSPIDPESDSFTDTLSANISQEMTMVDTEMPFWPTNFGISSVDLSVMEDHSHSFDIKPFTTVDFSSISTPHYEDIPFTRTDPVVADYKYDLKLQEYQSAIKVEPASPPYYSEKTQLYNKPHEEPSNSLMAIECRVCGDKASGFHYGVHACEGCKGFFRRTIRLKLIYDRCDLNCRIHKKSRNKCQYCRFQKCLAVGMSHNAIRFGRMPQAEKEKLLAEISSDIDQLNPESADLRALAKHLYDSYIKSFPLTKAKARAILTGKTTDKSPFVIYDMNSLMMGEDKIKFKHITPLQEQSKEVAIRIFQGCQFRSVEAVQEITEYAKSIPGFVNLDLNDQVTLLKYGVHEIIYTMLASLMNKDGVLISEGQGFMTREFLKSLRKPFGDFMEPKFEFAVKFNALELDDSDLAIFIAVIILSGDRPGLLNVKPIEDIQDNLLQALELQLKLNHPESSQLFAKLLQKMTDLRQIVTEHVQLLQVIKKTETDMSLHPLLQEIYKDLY

The target in assay [8] is Nuclear receptor subfamily 1 group I member 2 (Homo sapiens) (UniProt O75469). Kind of assay: ATG_PXR_TRANS: Attagene TRANS-FACTORIAL HepG2 Assay for human Pregnane X Receptor (PXR) (AID 2283008). The essentials:
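HepG2 cells transiently transfected with multiple reporter units, here a PXR-GAL4 chimera driving a GAL4-UAS reporter; 24 h compound exposure. Reporter mRNA measured by RT-PCR, FAM labelling and capillary electrophoresis; gain of signal fitted against DMSO baseline.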

Assay [9] concerns the target human RAR-related Orphan Receptor beta (RORb), RORB (gene 6096) (UniProt Q92753). Kind of assay: ATG_RORb_TRANS: Attagene TRANS-FACTORIAL HepG2 Assay for human RAR-related Orphan Receptor beta (RORb) (AID 2283010). Put shortly: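 Readout is reporter-gene mRNA induction, detected as fluorescence after RT-PCR and capillary electrophoresis, fitted for gain of signal against DMSO controls. Transiently transfected HepG2 liver cells carrying GAL4-UAS reporter constructs were treated for 24 hours.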

Assay [10] deals with human RAR-related Orphan Receptor gamma (RORg), RORC (gene 6097) (UniProt P51449). Nature of the assay: ATG_RORg_TRANS: Attagene TRANS-FACTORIAL HepG2 Assay for human RAR-related Orphan Receptor gamma (RORg) (AID 2283011). Put shortly:
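Readout: reporter transcript induction (RT-PCR, fluorescent primer extension, capillary electrophoresis) after 24 h compound exposure of transiently transfected HepG2 cells carrying a RORg-Gal4 chimera and GAL4-UAS reporters; DMSO served as baseline, with increasing signal fitted.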

Assay [11] has as its target Retinoic acid receptor RXR-alpha (Homo sapiens) (UniProt P19793). Nature of the assay: ATG_RXRa_TRANS: Attagene TRANS-FACTORIAL HepG2 Assay for human Retinoid X Receptor alpha (RXRa) (AID 2283012). Put shortly: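 Transient transfection of human HepG2 with multiple GAL4-UAS reporter constructs; 24 h compound exposure; total RNA isolated, reverse-transcribed, PCR-amplified, 6-FAM labelled, HpaI-cut, resolved by capillary electrophoresis. Positive-direction fit versus DMSO.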

Assay [12] addresses human Retinoid X Receptor beta (RXRb), RXRB (gene 6257) (UniProt P28702). Kind of assay: ATG_RXRb_TRANS: Attagene TRANS-FACTORIAL HepG2 Assay for human Retinoid X Receptor beta (RXRb) (AID 2283013). Put shortly: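 Transfect HepG2 with GAL4-UAS multi-reporter constructs (chimeric NR-Gal4, TRANS format); dose compound 24 h; isolate RNA, RT-PCR, FAM primer extension, HpaI digest; quantify by capillary electrophoresis; positive direction vs DMSO.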

For assay [13], the target named is human Thyroid Receptor alpha (THRa1), THRA (gene 7067) (UniProt P10827). Kind of assay: ATG_THRa1_TRANS: Attagene TRANS-FACTORIAL HepG2 Assay for human Thyroid Receptor alpha (THRa1) (AID 2283014). Put shortly:
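HepG2 cells transiently transfected with multiplexed GAL4-UAS reporter units for exogenous chimeric THRa1-Gal4; reporter mRNA measured 24 h after dosing by RT-PCR, 6-FAM labelling, HpaI digestion and capillary electrophoresis. Gain-of-signal fitted versus DMSO baseline.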

Read-out in assay [14]: E-selectin (Homo sapiens) (UniProt P16581)
Nature of the assay: BSK_3C_Eselectin: BioMAP Diversity Plus: 3C Assay for Eselectin Biomarker Activity (AID 2283015; active means hit-call score of the fitted dose curve at least 0.9, where 1 is the maximum; inactive means score below 0.9;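 further: cell surface E-selectin protein quantified by ELISA 24 h after dosing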). The note with it: primary human endothelial cells (HUVEC); actives raise or lower the signal. Put shortly:
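Primary human umbilical vein endothelial cells (3C system) were dosed with chemical and cell-surface E-selectin measured by ELISA 24 h later. Bidirectional curve fitting used DMSO as negative control and baseline.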

Read-out in assay [15]: Monocyte Chemoattractant Protein-1 (MCP1), CCL2 (gene 6347)
Kind of assay: BSK_3C_MCP1: BioMAP Diversity Plus: 3C Assay for Monocyte Chemoattractant Protein-1 (MCP1) Biomarker Activity (AID 2283017; active means hit-call score of the fitted dose curve at least 0.9, where 1 is the maximum; inactive means score below 0.9). The note with it: primary human endothelial cells (HUVEC); actives raise or lower the signal. The essentials: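 Primary human umbilical vein endothelial cells (3C system) were exposed to test chemical for 24 h, after which MCP-1 was quantified by ELISA. Activity was fitted bidirectionally against DMSO as negative control and baseline.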

Read-out in assay [16]: Monocyte Chemoattractant Protein-1 (MCP1), CCL2 (gene 6347)
Kind of assay: BSK_4H_MCP1: BioMAP Diversity Plus: 4H Assay for Monocyte Chemoattractant Protein-1 (MCP1) Biomarker Activity (AID 2283018; active means hit-call score of the fitted dose curve at least 0.9, where 1 is the maximum; inactive means score below 0.9). The note with it: primary human endothelial cells (HUVEC); actives raise or lower the signal. Put shortly:
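ELISA read-out of MCP-1 from human vascular endothelial primary cells taken at 24 hours after compound exposure. Activity was fitted in both directions relative to DMSO, which served as negative control.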

For assay [17], the target named is Retinoic acid receptor alpha (Homo sapiens) (UniProt P10276). Nature of the assay: ATG_RARa_TRANS: Attagene TRANS-FACTORIAL HepG2 Assay for human Retinoic Acid Receptor alpha (RARa) (AID 2283005). Put shortly: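 HepG2 cells transiently transfected with multiple reporter units expressing chimeric RARα-GAL4 fusion, with GAL4-UAS-driven reporters. After 24 h compound exposure, reporter mRNA induction quantified by RT-PCR and capillary electrophoresis with fluorescent labeling; gain-of-signal fitted relative to DMSO control.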
Retinoic acid receptor alpha (Homo sapiens), sequence (P10276 whole entry, looked up, the tested form may be a part): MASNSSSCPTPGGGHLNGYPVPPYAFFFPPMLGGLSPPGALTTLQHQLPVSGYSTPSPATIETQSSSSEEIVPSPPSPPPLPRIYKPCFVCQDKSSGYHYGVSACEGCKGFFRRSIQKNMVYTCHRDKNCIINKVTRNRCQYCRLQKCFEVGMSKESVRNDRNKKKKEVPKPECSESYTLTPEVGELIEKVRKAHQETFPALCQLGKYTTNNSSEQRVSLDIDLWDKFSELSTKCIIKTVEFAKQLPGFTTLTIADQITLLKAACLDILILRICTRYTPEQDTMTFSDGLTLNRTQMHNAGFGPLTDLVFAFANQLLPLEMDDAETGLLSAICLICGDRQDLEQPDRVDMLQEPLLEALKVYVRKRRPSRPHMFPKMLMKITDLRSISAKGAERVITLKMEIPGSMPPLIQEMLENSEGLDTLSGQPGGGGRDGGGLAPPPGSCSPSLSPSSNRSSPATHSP

In assay [18] the target is human Retinoic Acid Receptor gamma (RARg), RARG (gene 5916) (UniProt P13631). Nature of the assay: ATG_RARg_TRANS: Attagene TRANS-FACTORIAL HepG2 Assay for human Retinoic Acid Receptor gamma (RARg) (AID 2283009). The essentials: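 Transient transfection of HepG2 with multi-reporter constructs, then 24 h chemical treatment. Total RNA isolated, reverse-transcribed, PCR-amplified, fluorescently labelled and resolved by capillary electrophoresis; activity scored as mRNA induction versus DMSO.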

Structures are written as SMILES. Results filed as inconclusive are left out. Calls of active or inactive are those of the source. How the source made its calls, unless noted: active means hit-call score of the fitted dose curve at least 0.9, where 1 is the maximum; inconclusive means response in the unintended direction; inactive means score below 0.9.

Nuclear receptor subfamily 1 group I member 2 (Homo sapiens), sequence (O75469 whole entry, looked up, the tested form may be a part): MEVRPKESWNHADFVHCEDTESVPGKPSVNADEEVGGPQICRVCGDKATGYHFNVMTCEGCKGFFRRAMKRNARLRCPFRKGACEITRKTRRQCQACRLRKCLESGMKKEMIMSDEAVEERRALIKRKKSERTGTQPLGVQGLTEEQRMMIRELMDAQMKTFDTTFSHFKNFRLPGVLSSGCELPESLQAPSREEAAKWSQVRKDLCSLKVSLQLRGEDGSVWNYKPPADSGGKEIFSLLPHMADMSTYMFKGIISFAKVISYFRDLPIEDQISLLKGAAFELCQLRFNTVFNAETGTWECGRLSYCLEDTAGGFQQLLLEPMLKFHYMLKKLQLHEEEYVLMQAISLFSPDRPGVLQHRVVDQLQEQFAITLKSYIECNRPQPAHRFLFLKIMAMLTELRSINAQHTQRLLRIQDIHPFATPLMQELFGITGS
E-selectin (Homo sapiens), sequence (P16581 whole entry, looked up): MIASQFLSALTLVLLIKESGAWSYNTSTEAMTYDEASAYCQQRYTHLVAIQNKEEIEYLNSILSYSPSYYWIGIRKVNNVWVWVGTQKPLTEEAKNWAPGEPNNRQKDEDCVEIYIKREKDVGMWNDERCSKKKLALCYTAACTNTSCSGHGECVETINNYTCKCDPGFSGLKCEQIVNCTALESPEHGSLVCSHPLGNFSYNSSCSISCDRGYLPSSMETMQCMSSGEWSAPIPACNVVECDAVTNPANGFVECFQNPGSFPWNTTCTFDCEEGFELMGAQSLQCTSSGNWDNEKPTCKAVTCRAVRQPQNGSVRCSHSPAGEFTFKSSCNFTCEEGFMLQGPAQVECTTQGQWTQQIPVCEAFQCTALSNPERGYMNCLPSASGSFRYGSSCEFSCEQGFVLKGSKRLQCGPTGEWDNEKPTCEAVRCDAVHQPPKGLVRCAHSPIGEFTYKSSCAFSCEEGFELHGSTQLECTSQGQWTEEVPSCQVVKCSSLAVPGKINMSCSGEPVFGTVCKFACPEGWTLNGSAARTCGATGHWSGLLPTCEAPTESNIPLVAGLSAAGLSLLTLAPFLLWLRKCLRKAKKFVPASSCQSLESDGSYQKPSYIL
Retinoic acid receptor RXR-alpha (Homo sapiens), sequence (P19793 whole entry, looked up, the tested form may be a part): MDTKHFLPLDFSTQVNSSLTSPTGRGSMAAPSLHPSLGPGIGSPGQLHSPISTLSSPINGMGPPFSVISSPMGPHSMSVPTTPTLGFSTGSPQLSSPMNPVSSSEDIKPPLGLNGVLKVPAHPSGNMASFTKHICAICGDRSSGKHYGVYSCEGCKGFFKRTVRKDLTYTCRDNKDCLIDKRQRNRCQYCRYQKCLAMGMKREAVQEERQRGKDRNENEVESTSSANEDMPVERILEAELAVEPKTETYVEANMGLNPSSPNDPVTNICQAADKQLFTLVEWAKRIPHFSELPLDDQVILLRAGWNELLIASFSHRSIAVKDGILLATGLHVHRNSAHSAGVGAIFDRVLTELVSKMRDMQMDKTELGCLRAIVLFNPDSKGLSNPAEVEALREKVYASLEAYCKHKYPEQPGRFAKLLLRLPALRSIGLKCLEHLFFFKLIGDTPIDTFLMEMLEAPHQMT
human Peroxisome Proliferator-activated Receptor delta (PPARd), PPARD (gene 5467), sequence (Q03181 whole entry, looked up, the tested form may be a part): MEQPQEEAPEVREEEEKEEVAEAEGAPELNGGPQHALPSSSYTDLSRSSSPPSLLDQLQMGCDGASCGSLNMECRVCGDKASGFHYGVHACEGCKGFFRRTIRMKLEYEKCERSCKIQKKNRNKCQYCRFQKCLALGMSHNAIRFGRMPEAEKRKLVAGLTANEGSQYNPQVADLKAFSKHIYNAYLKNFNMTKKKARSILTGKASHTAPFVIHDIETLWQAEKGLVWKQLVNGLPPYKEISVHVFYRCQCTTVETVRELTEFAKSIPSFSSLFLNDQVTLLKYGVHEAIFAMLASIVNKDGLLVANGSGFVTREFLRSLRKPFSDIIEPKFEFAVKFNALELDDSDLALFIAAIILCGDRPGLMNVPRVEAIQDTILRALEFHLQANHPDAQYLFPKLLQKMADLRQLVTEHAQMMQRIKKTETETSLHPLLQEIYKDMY
human RAR-related Orphan Receptor gamma (RORg), RORC (gene 6097), sequence (P51449 whole entry, looked up, the tested form may be a part): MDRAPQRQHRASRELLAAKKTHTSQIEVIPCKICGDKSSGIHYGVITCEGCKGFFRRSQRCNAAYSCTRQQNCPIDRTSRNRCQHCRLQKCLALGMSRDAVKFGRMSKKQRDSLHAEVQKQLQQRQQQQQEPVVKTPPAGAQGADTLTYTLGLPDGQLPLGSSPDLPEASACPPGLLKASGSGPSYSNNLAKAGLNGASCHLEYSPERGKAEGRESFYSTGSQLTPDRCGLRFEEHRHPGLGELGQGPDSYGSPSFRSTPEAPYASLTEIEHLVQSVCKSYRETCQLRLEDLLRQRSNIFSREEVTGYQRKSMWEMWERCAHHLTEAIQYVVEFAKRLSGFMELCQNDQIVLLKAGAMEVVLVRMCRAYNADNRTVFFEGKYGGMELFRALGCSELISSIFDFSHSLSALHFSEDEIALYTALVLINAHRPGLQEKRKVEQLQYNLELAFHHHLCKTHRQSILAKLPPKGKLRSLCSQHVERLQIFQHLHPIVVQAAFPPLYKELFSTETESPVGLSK
human Retinoid X Receptor beta (RXRb), RXRB (gene 6257), sequence (P28702 whole entry, looked up, the tested form may be a part): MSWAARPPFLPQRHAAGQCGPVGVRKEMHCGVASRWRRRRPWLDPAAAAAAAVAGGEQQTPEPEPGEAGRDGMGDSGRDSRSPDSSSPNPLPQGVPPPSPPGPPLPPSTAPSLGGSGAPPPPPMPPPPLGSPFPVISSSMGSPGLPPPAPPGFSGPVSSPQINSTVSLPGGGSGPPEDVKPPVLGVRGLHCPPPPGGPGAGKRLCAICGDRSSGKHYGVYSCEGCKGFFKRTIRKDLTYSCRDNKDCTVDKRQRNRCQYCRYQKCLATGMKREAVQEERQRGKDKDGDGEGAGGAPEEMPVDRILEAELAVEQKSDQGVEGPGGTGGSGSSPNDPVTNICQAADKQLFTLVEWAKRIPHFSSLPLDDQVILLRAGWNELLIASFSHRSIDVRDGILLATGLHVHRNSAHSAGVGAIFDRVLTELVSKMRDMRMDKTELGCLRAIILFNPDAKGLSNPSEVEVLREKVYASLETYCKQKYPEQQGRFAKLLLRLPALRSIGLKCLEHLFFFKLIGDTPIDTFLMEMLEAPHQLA
human RAR-related Orphan Receptor beta (RORb), RORB (gene 6096), sequence (Q92753 whole entry, looked up, the tested form may be a part): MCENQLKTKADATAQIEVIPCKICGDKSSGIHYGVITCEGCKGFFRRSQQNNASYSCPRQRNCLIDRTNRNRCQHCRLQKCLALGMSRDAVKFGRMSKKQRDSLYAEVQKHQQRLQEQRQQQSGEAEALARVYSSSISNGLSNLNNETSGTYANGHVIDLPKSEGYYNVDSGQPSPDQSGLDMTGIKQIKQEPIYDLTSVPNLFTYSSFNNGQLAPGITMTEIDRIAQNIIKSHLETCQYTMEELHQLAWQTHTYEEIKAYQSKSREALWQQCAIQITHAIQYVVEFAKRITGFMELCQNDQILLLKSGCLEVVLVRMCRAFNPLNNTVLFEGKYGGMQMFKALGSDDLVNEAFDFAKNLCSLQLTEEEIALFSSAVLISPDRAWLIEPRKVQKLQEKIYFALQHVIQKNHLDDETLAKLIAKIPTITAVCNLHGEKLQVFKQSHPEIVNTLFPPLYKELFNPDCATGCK

For the molecule `CCCCOC(=O)C(C)Oc1ccc(Oc2ccc(C(F)(F)F)cn2)cc1` (stereo not given), the result in assay [1], in [2], in assay [3], in assay [4], in assay [5] and in [6] was inactive. Further, the outcome in assay [7], in assay [8], in assay [9], in [10], in [11] and in [12] was inactive. The call in assay [13], in assay [14], in assay [15] and in assay [16] was inactive.
Take `O=C(Nc1ccc([N+](=O)[O-])cc1Cl)c1cc(Cl)ccc1O`: the AC50 (commonly the midpoint of the concentration-response curve, whichever way the signal moves) in [1] is 189 nM (active); in [2], 148 nM (active); in assay [4], 20000 nM (active); in assay [6], 313 nM (active). Besides, the outcome in assay [3], in assay [5], in assay [17], in assay [7], in assay [8] and in assay [18] was inactive. Also, the molecule was called inactive in assay [9], in assay [13], in assay [14] and in assay [15].
For the molecule `c1ccc2[nH]c(-c3cscn3)nc2c1`, the result in assay [1], in [2], in assay [3], in assay [4], in assay [5] and in assay [17] was inactive. The outcome in assay [6], in [7], in assay [8], in assay [10], in assay [11] and in [12] was inactive. The outcome in assay [14], in assay [15] and in assay [16] was inactive.

(Values after PubChem BioAssay (EPA / NIEHS).)
